# Reference: PubChem BioAssay (NCI)
# About 79,000 compounds went through this panel and 15% of them were active in at least one assay; those are over-represented in the sample as a whole. A number with no mark means an inactive call. Activity calls are given as the source filed them. Cut-off read from the data, not from the text of the source: active = growth inhibition above about 70%; inactive = the rest.
# Assays:
# [1] = NCI Yeast Anticancer Drug Screen. Data for the rad52 strain (AID 147);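 note: 0% = growth of vehicle-treated control cultures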; settings: S. cerevisiae rad52 mutant growth inhibition, stronger effect = higher value
# Outline: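 Yeast strain carrying a DNA damage repair alteration was exposed to test compounds. Growth inhibition was measured relative to vehicle-treated controls.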
# [2] = NCI Yeast Anticancer Drug Screen. Data for the wt1 strain (AID 149);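 note: 0% = growth of vehicle-treated wt1 cultures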; settings: S. cerevisiae wt1 strain (SPY 50644) growth inhibition, stronger effect = higher value
# Outline: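 Growth inhibition read against vehicle controls after compound exposure of the wt1 yeast strain.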
# [3] = NCI Yeast Anticancer Drug Screen. Data for the rad50EPP+ strain (AID 151);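 note: 0% = growth of vehicle-treated control cultures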; settings: S. cerevisiae rad50 mutant strain, stronger effect = higher value
# Outline: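 Yeast strain carrying rad50 alteration (rad50EPP+) exposed to compounds; growth inhibition measured relative to vehicle-treated controls.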
# [4] = NCI Yeast Anticancer Drug Screen. Data for the rad50 strain (AID 155);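 note: 0% = growth of vehicle-only cultures of the same strain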; settings: S. cerevisiae rad50 strain growth inhibition, stronger effect = higher value
# Outline: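 Readout: growth inhibition relative to vehicle-treated cultures. Compound exposure was carried out in a genetically defined yeast strain deficient in DNA damage repair.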
# [5] = NCI Yeast Anticancer Drug Screen. Data for the mec2-1 strain (AID 157); settings: S. cerevisiae mec2-1 strain, stronger effect = higher value
# Outline: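 mec2-1 yeast strain, carrying an alteration in DNA damage repair or cell cycle control, was exposed to compounds; growth inhibition was measured relative to vehicle-treated controls.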
# [6] = at 5.0 µM (retest, dose inferred, filed as 0.5)
# [7] = at 50.0 µM (retest, dose inferred, filed as 5.0)
compound,measurement,setting,value
CN(C)c1ccc(N=Nc2ccccn2)cc1,growth inhibition,[1]; at 1.2 µM,-15%
same,growth inhibition,[1]; at 3.7 µM,-12%
same,growth inhibition,[1]; at 11.0 µM,15%
same,growth inhibition,[1]; at 33.0 µM,89% (active)
same,growth inhibition,[1]; at 100.0 µM,94% (active)
same,growth inhibition,[2]; at 1.2 µM,-21%
same,growth inhibition,[2]; at 3.7 µM,31%
same,growth inhibition,[2]; at 11.0 µM,29%
same,growth inhibition,[2]; at 33.0 µM,87% (active)
same,growth inhibition,[2]; at 100.0 µM,94% (active)
same,growth inhibition,[3]; at 1.2 µM,-88%
same,growth inhibition,[3]; at 3.7 µM,-118%
same,growth inhibition,[3]; at 11.0 µM,-85%
same,growth inhibition,[3]; at 33.0 µM,66%
same,growth inhibition,[3]; at 100.0 µM,85% (active)
same,growth inhibition,[4]; at 1.2 µM,-29%
same,growth inhibition,[4]; at 3.7 µM,-18%
same,growth inhibition,[4]; [6],100% (active)
same,growth inhibition,[4]; at 11.0 µM,26%
same,growth inhibition,[4]; at 33.0 µM,94% (active)
same,growth inhibition,[4]; [7],100% (active)
same,growth inhibition,[4]; at 50.0 µM,81.6% (active)
same,growth inhibition,[4]; at 100.0 µM,96% (active)
same,growth inhibition,[5]; at 1.2 µM,-10%
same,growth inhibition,[5]; at 3.7 µM,20%
same,growth inhibition,[5]; [6],100% (active)
same,growth inhibition,[5]; at 11.0 µM,14%
same,growth inhibition,[5]; at 33.0 µM,66%
same,growth inhibition,[5]; [7],100% (active)
same,growth inhibition,[5]; at 50.0 µM,82.9% (active)
